Results filed as inconclusive are left out. A call without a number means that no potency is given here. Calls of active or inactive are those of the source. The call rests on the fitted dose curve; in most records, active means well fitted activation curve with a large enough effect in the repeat runs; inconclusive means weak or mixed curves; inactive means flat fitted curve, though single readings scatter.
Potency means the concentration at half of the fitted maximal effect.

The nature of this assay: A CellTox Green Cytotoxicity Assay to monitor cytotoxicity in HEK293 cells - 24 hour (AID 1224875). Further: nearly all actives have a fitted effect of over 45% in size. As to conditions: CellTox Green fluorescence; series mostly up to 76.8 µM. The text has this: National Center for Advancing Translational Sciences [NCATS]
NIH Chemical Genomics Center [NCGC]
U.S. Environmental Protection Agency [EPA]
National Institutes of Environmental Health Sciences [NIEHS]
National Toxicology Program [NTP]
Cell-based models are critical for drug discovery. Determining the natural cytotoxic effects resulting from test compounds is an essential research activity. A CellTox Green Cytotoxicity Assay to monitor cytotoxicity in real time of continues cell culture during 40 hours of the compound treatment was used to screen Tox21 10K library compounds in Hek293 cells. CellTox Green Cytotoxicity Assay is a nonlytic, homogeneous, biofluorescent method to measure cytotoxicity in cell culture after experimental manipulation. The assay system uses a proprietary asymmetric cyanine dye that is excluded from viable cells but preferentially stains the dead cell's DNA. […] Viable cells produce no appreciable increases in fluorescence. Therefore, the fluorescence signal produced by the binding interaction with dead cell DNA is proportional to cytotoxicity.
The mixture of Hek293 cell suspension and reagents were dispensed at 600cells/6 ul/well in 1536-well tissue culture treated black solid bottom plates using a Multidrop dispenser. After the assay plates were incubated at a 37 C/5% CO2 incubator for 5 hours, 23 nL of compounds dissolved in DMSO, positive and negative controls was transferred to the assay plate by a pintool work station. The plates were incubated at 37 C for 40 hours. The fluorescence intensity were measured at 0h, 8h, 16h, 24h, 32h and 40h time points using ViewLux plate reader during compound treatment.
Regarding `C[Si](NC1CCCCC1)(NC1CCCCC1)NC1CCCCC1`, the Potency entry is “inactive”.
On the same count and under the same terms, the entry for `C=CCNc1nc(NCC=C)nc(N2CCN(C(c3ccc(F)cc3)c3ccc(F)cc3)CC2)n1` is “inactive”; for `CCN(CC)CCNC(=O)c1ccc(NC(C)=O)cc1` it is “inactive”.
Still for that read-out and setting: under `CN(C)CCOC1=Cc2ccccc2Sc2ccc(Cl)cc21` stands “inactive”.
The same measure, in the same setting: the entry for `CC1=CC(O)CC(C)(C)C1` (stereo not given) is “inactive”; for `N#C/C(=C1\SCC(c2ccccc2Cl)S1)n1ccnc1` (stereo not given) it is “inactive”.
Turning to `c1cnc2c(n1)CCCC2`, the Potency was 43.6 µM (active).
Turning to `CO[C@H]1O[C@H](CO)[C@@H](O)[C@H](O)[C@H]1O`, the Potency entry is “inactive”.
The same measure, in the same setting: the entry for `CC[C@H](NC(=O)c1cc(F)ccc1NS(=O)(=O)c1cccc2cccnc12)c1ccccc1` is “inactive”.
Still for that read-out and setting: under `COC(OC)(C(=O)c1ccccc1)c1ccccc1` stands “inactive”; under `CC(C)(C)C(=O)O`, “inactive”; under `CC(C)CCCCCCOC(=O)CCCCC(=O)OCCCCCCC(C)C`, “inactive”.
On the same count and under the same terms, the entry for `O=C(O)c1ccc(CO)o1` is “inactive”; for `CN1Cc2cc(C(=O)N3CCC(C4CCNCC4)CC3)ccc2N[C@@H](CC(=O)O)C1=O` it is “inactive”; for `C[C@]12CCC(=O)C=C1C=C[C@@H]1[C@@H]2CC[C@@]2(C)[C@H]1CC[C@@]21CCC(=O)O1` it is “inactive”.
Consider `CCOC(=O)C(C)Oc1ccc(Oc2nc3ccc(Cl)cc3o2)cc1` (stereo not given), for which the Potency result is “inactive”.
Turning to `CCCCC/C(=C\c1ccccc1)CO`, the Potency is 48.4 µM (active).
On the same count and under the same terms, under `COc1cc2c(N3CCN(C(=O)Nc4ccc(OC(C)C)cc4)CC3)ncnc2cc1OCCCN1CCCCC1` stands “inactive”; under `Cc1nc2ccccc2s1`, “inactive”.
Same read-out and setting: under `CC(Cl)C(Cl)Cl` (stereo not given) stands 42.9 µM (active); under `CC(=O)CC(c1ccc([N+](=O)[O-])cc1)c1c(O)c2ccccc2oc1=O` (stereo not given), “inactive”; under `CCCCC(CC)CNCC(CC)CCCC` (stereo not given), “inactive”.
Same read-out and setting: under `Cc1oc(C)c(C(=O)Nc2ccccc2)c1C` stands “inactive”.
`CCCC(=O)O[C@]1(C(=O)COC(=O)CC)CC[C@H]2[C@@H]3CCC4=CC(=O)CC[C@]4(C)[C@H]3[C@@H](O)C[C@@]21C`: the activity change is -15.7% [at 15.8 µM, stronger effect = higher value] (inactive).
As to `CO[C@@]12[C@H](COC(N)=O)C3=C(C(=O)C(C)=C(N)C3=O)N1C[C@@H]1N[C@@H]12`, the Potency entry was “inactive”.
Same read-out and setting: the entry for `Cc1ccc(S)cc1` is “inactive”.
Still for that read-out and setting: the entry for `O=C(O)c1cccc(O)c1` is “inactive”.
Same read-out and setting: under `C1COCO1` stands “inactive”; under `COC(=O)Nc1nc2ccc(C(=O)c3cccs3)cc2[nH]1`, “inactive”; under `CCC(=O)OC/C=C/c1ccccc1`, “inactive”.
Regarding `CCCc1c(OCCCOc2ccc(OCC(=O)O)cc2)ccc(C(C)=O)c1O`, the Potency entry is “inactive”.
Same read-out and setting: the entry for `CCNC(=O)N1CCN(CCCC(c2ccc(F)cc2)c2ccc(F)cc2)CC1` is “inactive”.
Still for that read-out and setting: the entry for `CCCCCCCC/C=C\CCCCCCCC(=O)OC(CO)CO` is “inactive”; for `O=S(=O)(c1ccccc1)c1ccc(Cl)cc1` it is “inactive”; for `Nc1c(I)cc(I)c(C(=O)N(CCC(=O)O)c2ccccc2)c1I` it is “inactive”.
Same read-out and setting: the entry for `Nc1ccc(Cl)cc1[N+](=O)[O-]` is “inactive”; for `CC(C)c1nnc2ccc(-c3ocnc3-c3cc(F)ccc3F)cn12` it is “inactive”; for `Cc1cc(C(=C2C=CC(=Nc3ccc(S(=O)(=O)O)cc3S(=O)(=O)O)C=C2)c2ccc(Nc3ccc(S(=O)(=O)O)cc3)cc2)ccc1N` it is “inactive”.
Regarding `C(=C\c1ccccc1)/CN1CCN(C(c2ccccc2)c2ccccc2)CC1`, the Potency result was “inactive”.
In the case of `CCN(Cc1cccc(S(=O)(=O)O)c1)c1ccc(C(=C2C=CC(=[N+](CC)Cc3cccc(S(=O)(=O)[O-])c3)C=C2)c2ccccc2)cc1`, the Potency result is “inactive”.

The values are drawn from PubChem BioAssay (Tox21).
